Test systems include SR leukemia; RPMI-8226 leukemia; OVCAR-8 ovarian; OVCAR-5 ovarian; SK-OV-3 ovarian; HS 578T breast; NCI/ADR-RES ovarian; OVCAR-4 ovarian; IGROV1 ovarian; OVCAR-3 ovarian.
Assay in all cases: NCI-60 one-dose screen, 48 h (100 = growth as untreated, 0 = no growth, -100 = all killed)
Common to all, as to settings: 10 µM unless noted

About 83,000 compounds went through this panel and 20% of them were active in at least one assay; those are over-represented in the sample as a whole.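 Results are percent growth after 48 hours of single-concentration exposure. 100 means growth as in untreated cells, lower positive values show inhibition; negative values down to -100 show cell death.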 A number with no mark means an inactive call. Calls of active or inactive are those of the source. How the source made its calls: active means growth percent below 10; inactive means the rest.

On to `Cc1cccc(NC(=O)c2sc3nc4c(cc3c2N)CCC4)c1C`, for which the growth was 25% with SR leukemia; -5.02% (active) with RPMI-8226 leukemia; 14.1% in the test with OVCAR-8 ovarian; 44% in the test on OVCAR-5 ovarian; 37.9% with SK-OV-3 ovarian; 28.6% in the test with HS 578T breast. Moreover, in the test on NCI/ADR-RES ovarian, the growth was -16.2% (active).
Take `CCN1C(=O)N(CC)C2C1NN=c1s/c(=C3\C(=O)N(C4CCCC4)c4ccccc43)c(=O)n12` (stereo unspecified): the growth in the test on SR leukemia was 0.0502% (active); in the test on RPMI-8226 leukemia, -0.279% (active); with OVCAR-8 ovarian it was 23%; with OVCAR-5 ovarian, 49.7%; in the test with OVCAR-4 ovarian it was 46.1%; with IGROV1 ovarian it was 31.9%. Also, the growth with OVCAR-3 ovarian is -35.3% (active); in the test with HS 578T breast, -7.85% (active); with NCI/ADR-RES ovarian, -22.8% (active).
On to `Nc1cccc2c1CN(C1CCC(=O)NC1=O)C2=O` (stereo unspecified), for which the growth is 71.8% with SR leukemia; 109% with RPMI-8226 leukemia; 81.1% with OVCAR-8 ovarian; 95.6% with OVCAR-5 ovarian; 105% in the test with OVCAR-4 ovarian; 29.8% in the test on IGROV1 ovarian. In addition, the growth was 108% in the test with OVCAR-3 ovarian, 112% with HS 578T breast and 104% with NCI/ADR-RES ovarian.
For the compound `COc1ccc(C(=O)/C=C/c2cc(C(=O)c3cc(OC)c(OC)c(OC)c3)ccc2OC)cc1`, the growth with SR leukemia was 6.69% (active); with RPMI-8226 leukemia, 14.6%; with OVCAR-8 ovarian it was 43.8%; in the test with OVCAR-5 ovarian, 45%; in the test on SK-OV-3 ovarian, 90%; with IGROV1 ovarian it was 62.2%. The growth in the test with OVCAR-3 ovarian is 60.6%; with HS 578T breast, 62.5%; in the test with NCI/ADR-RES ovarian, 26.5%.
Regarding `COc1ccc(C2=CC(c3ccc(Oc4ccnc5cc(Cl)ccc45)c(OC)c3)c3c(nc(OC)[nH]c3=O)N2)cc1` (stereo unspecified), the growth in the test with SR leukemia was 13.4%; in the test with RPMI-8226 leukemia, 28.8%; with OVCAR-5 ovarian, 115%; in the test with OVCAR-4 ovarian it was 63.9%; in the test on SK-OV-3 ovarian, 102%; in the test with IGROV1 ovarian, 86.6%. Further, the growth in the test on OVCAR-3 ovarian was 58%; with HS 578T breast, 97.1%; in the test on NCI/ADR-RES ovarian, 71.1%.
Turning to `CCCCCCCCCCCCCCCCCCOc1cccc(CCOP(=O)(O)OCC[N+](C)(C)C)c1`, the growth with SR leukemia was 58.6%; in the test with RPMI-8226 leukemia it was 86.9%; in the test with OVCAR-8 ovarian it was 95%; in the test on OVCAR-5 ovarian, 101%; in the test with OVCAR-4 ovarian, 91.4%; with IGROV1 ovarian, 39%. In addition, the growth with OVCAR-3 ovarian was 86.9%; in the test with HS 578T breast, 93.1%; in the test on NCI/ADR-RES ovarian, 94.1%.
Take `CCN(CC)P(=O)(N(CC)CC)N(CCCSC/C=C(\C)CC/C=C(\C)CCC=C(C)C)CCCN1CCN(C)CC1`: the growth with SR leukemia was 22.9%; with RPMI-8226 leukemia, 94.6%; in the test with OVCAR-8 ovarian it was 97.1%; with OVCAR-5 ovarian it was 103%; in the test with OVCAR-4 ovarian, 92.5%; in the test on IGROV1 ovarian, 110%. In addition, the figures for the growth in the test on OVCAR-3 ovarian and in the test on NCI/ADR-RES ovarian were 104% and 106%, respectively.
As to `COc1cc(C(=O)/C=C/c2cc(C(=O)c3cc(OC)c(OC)c(OC)c3)ccc2OC)ccc1N`, the growth in the test with SR leukemia is -7.95% (active); in the test with RPMI-8226 leukemia it was -9.87% (active); with OVCAR-8 ovarian, 4.2% (active); with OVCAR-5 ovarian, -54.1% (active); in the test with SK-OV-3 ovarian, 32.5%; with IGROV1 ovarian it was -12.7% (active). For the same compound, the growth was -53% (active) in the test with OVCAR-3 ovarian, 46.1% with HS 578T breast and 1.57% (active) in the test with NCI/ADR-RES ovarian.
Take `CCCCC(N)(C(=O)O)C1CCCC1` (stereo unspecified): the growth with SR leukemia is 96.4%; in the test on OVCAR-8 ovarian, 97.2%; in the test with OVCAR-5 ovarian it was 97.8%; in the test on OVCAR-4 ovarian, 103%; in the test on SK-OV-3 ovarian it was 117%; with IGROV1 ovarian, 110%. Also, the growth with OVCAR-3 ovarian is 116%; in the test with HS 578T breast, 122%; with NCI/ADR-RES ovarian it was 97.4%.
As for `CCN1C(=O)/C(=c2\sc3n(c2=O)C2C(NN=3)N(CC)C(=S)N2CC)c2ccccc21` (stereo unspecified), the growth is 91.8% in the test on SR leukemia; 105% in the test with RPMI-8226 leukemia; 100% in the test on OVCAR-8 ovarian; 107% with OVCAR-5 ovarian; 88.7% in the test with OVCAR-4 ovarian; 100% in the test on IGROV1 ovarian. The growth is 103% in the test on OVCAR-3 ovarian, 99.8% in the test with HS 578T breast and 103% with NCI/ADR-RES ovarian.
In the case of `Nc1c(C(=O)Nc2ccccc2)sc2nc3c(cc12)CCC3`, the growth with SR leukemia was 39.6%; in the test on RPMI-8226 leukemia, 83.4%; in the test on OVCAR-8 ovarian, 88.2%; in the test with OVCAR-5 ovarian, 99.4%; with OVCAR-4 ovarian, 78.9%; in the test on IGROV1 ovarian, 90.2%. For the same compound, the results for the growth with HS 578T breast and in the test on NCI/ADR-RES ovarian were 92.8% and 66.6%, respectively.
Regarding `C[N+](C)(C)c1ccc(CC2c3ccccc3-c3ccccc32)cc1`, the growth is 85% in the test with SR leukemia; 68.6% in the test with RPMI-8226 leukemia; 85.7% with OVCAR-8 ovarian; 86.1% in the test with OVCAR-5 ovarian; 85.2% with OVCAR-4 ovarian; 64.4% in the test on IGROV1 ovarian. Moreover, the growth in the test with OVCAR-3 ovarian is 67%; with HS 578T breast it was 4.68% (active); in the test with NCI/ADR-RES ovarian, 107%.
Regarding `COc1ccc(NC(=O)CSc2nc3ccccc3c(=O)n2Cc2cc(OC)c(OC)c(OC)c2)cc1`, the growth with SR leukemia was 82.3%; with RPMI-8226 leukemia, 86%; with OVCAR-8 ovarian it was 91.9%; with OVCAR-5 ovarian it was 102%; in the test on OVCAR-4 ovarian, 82.8%; with IGROV1 ovarian, 99%. Also, the figures for the growth in the test with HS 578T breast and in the test on NCI/ADR-RES ovarian were 96.1% and 84%, respectively.
Consider `COc1cc(/C=C\c2cc(OC)c(OC)c(OC)c2)cc(N/C=C\C(=O)c2c[nH]c3ccccc23)c1OC`, for which the growth in the test with SR leukemia was -36.8% (active); in the test on RPMI-8226 leukemia, -32.8% (active); in the test with OVCAR-8 ovarian, 33.8%; with OVCAR-5 ovarian, 35.3%; with SK-OV-3 ovarian, 90.1%; with IGROV1 ovarian it was 40.5%. Also, the growth is -93.6% (active) in the test on OVCAR-3 ovarian, 67.5% in the test with HS 578T breast and 73.5% in the test on NCI/ADR-RES ovarian.

The values above are taken from PubChem BioAssay (NCI).
